Sampled rows, rich in hits. Any-hit rate of the full collection: about 10%.
HP1b binding inh: blocks HP1-beta chromodomain binding to methylated histone tails; P83916; AlphaScreen HP1-beta / biotin-H3K9me3 peptide binding; Potency, µM (titrated, usually from 114 µM), without a hit: at the highest dose activity change, negative = inhibition, usual class: inhibitors; actives 0.56% (n = 390,000); AID 540317; also: nearly all actives have a fitted effect of over 70% in size
Target sequence (P83916 whole entry, looked up): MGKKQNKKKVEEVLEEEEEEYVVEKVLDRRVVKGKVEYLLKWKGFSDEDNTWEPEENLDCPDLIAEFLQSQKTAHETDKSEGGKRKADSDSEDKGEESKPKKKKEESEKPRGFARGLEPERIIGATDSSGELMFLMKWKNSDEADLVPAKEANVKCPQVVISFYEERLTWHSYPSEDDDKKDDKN
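AlphaScreen: HP1-beta (50 nM) preformed 30 min with biotin-H3(1-18)K9me3 peptide (50 nM) in PBS pH 7.4, 0.01% Tween-20. Compound added for 30 min at RT, then streptavidin donor/nickel chelate acceptor beads (10 ug/mL) for 30 min.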
L3MBTL1 inh: blocks human L3MBTL1. Q9Y468. AlphaScreen L3MBTL1–H3K9me1 peptide binding. Potency, µM (highest dose often 57.1 µM), without a hit: top-dose activity, negative = inhibition, usual class: inhibitors. actives 0.66% (n = 230,000). AID 485360; also: % is scaled to controls: 0 for no effect and ±100 for the full control effect; nearly all actives have a fitted effect of over 60% in size
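L3MBTL1 50 nM + b-AHA-H3(1-15)K9me1 75 nM, 30 min RT; compound added, 30 min RT; streptavidin donor/Ni-chelate acceptor beads 10 ug/mL each final, 30 min RT dark; AlphaScreen read.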
GLS inhibitor: blocks human kidney-isoform glutaminase activity; AID 624170; GLS enzymatic activity, qHTS titration; Potency, µM (top dose mostly 45.5 µM), for the others: at the highest dose activity change, negative = inhibition, usual class: inhibitors; actives 0.21% (n = 410,000); also: % is scaled to controls: 0 for no effect and ±100 for the full control effect
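Compounds were pin-transferred onto hKGA, after which L-glutamine (1 mM solution) and a detection mix of glutamate oxidase, HRP and Amplex Red were added. Initial and 30 min RT fluorescence reads were collected.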
G9a inh: blocks human histone lysine methyltransferase G9a. actives 8.8% (n = 350,000). Q96KQ7. AID 504332. Potency, µM (doses to about 102 µM), for inactives: at the top dose activity, negative = inhibition, usual class: inhibitors. G9a H3K9 monomethylation, AlphaScreen, 2 h; also: % is scaled to controls: 0 for no effect and ±100 for the full control effect; nearly all actives have a fitted effect of over 75% in size
Target sequence (Q96KQ7 913-1193 limits assumed): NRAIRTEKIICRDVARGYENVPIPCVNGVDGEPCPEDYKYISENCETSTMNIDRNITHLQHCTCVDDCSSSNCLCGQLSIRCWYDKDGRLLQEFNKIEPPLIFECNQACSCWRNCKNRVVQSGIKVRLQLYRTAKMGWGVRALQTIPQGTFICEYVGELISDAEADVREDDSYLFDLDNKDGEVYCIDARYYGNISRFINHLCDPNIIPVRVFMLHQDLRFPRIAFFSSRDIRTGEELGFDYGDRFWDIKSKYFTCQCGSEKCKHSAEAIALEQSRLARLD
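Chemiluminescent proximity detection of H3K9 monomethylation, read after 10 min bead incubation in the dark. Reaction: 20 nM G9a, 500 nM biotin-H3K9 peptide, 20 uM SAM cofactor, 2 h, room temperature, following 15 min enzyme-compound preincubation.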
BAZ2B block: inhibitors of human BAZ2B bromodomain; Q9UIF8; AlphaScreen BAZ2B-H3K14Ac peptide displacement; Potency, µM (doses to about 114 µM), for inactives: at the highest dose activity change, negative = inhibition, usual class: inhibitors; actives 4.4% (n = 360,000); also: % is scaled to controls: 0 for no effect and ±100 for the full control effect; nearly all actives have a fitted effect of over 60% in size
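In this displacement format the biotinylated H3(5-23) peptide acetylated at Lys14 serves as ligand at 50 nM, with BAZ2B at 50 nM in PBS pH 7.4 containing 0.01% Tween-20. Donor and acceptor beads are 10 ug/mL final.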
JMJD2A Tudor: blocks the human JMJD2A Tudor domain; O75164; AlphaScreen JMJD2A-Tudor / H3K4me3 peptide binding; Potency, µM (highest dose often 114 µM), inactives show at the highest dose activity change, negative = inhibition, hits mostly inhibitors; actives 4.4% (n = 390,000); AID 504339; also: % is scaled to controls: 0 for no effect and ±100 for the full control effect; nearly all actives have a fitted effect of over 50% in size
Starred values were filed as active, the others as inactive; ? = inconclusive; · = no result given; [ ] = dose if it differs, or a comment. Calls follow the shape of the dose curve; as a rule, active = well fitted curve in the direction sought with a large enough effect; inconclusive = small, poorly fitted or top-dose-only effect, or another doubt; inactive = no such curve, though single readings can be large; an effect the other way counts as inactive or inconclusive. Potency is read from the fitted curve at half-maximal effect.

SMILES	HP1b binding inh	L3MBTL1 inh	GLS inhibitor	G9a inh	BAZ2B block	JMJD2A Tudor
O=C1CC(c2ccco2)CC(O)=C1C=Nc1cc(Cl)cc(Cl)c1 (stereo not given)	-19%	·	12%	10µM*	?	?
CC(C)c1ccc(C2C(C(=O)c3ccco3)=C(O)C(=O)N2CCN2CCOCC2)cc1 (stereo not given)	30%	·	8%	50µM*	-7%	-12%
COc1ccc(/C=C(\C#N)c2nc(-c3cc(Cl)ccc3OC)cs2)cc1	35%	·	5%	-35%[59 µM]	6%	-12%
CC(C)Oc1ccc(CNS(=O)(=O)c2ccc(-c3cc(C(F)(F)F)on3)s2)cc1	16%	·	4%	0%[59 µM]	2%	-14%
CC[C@H](C)[C@@H](CN[C@H](C)CNC)NCCC(c1ccccc1)c1ccccc1	29%	-5%	2%	45µM*	-35%	-16%
CCOC(=O)c1c(NC(=O)C(C)Sc2cn(CCNC(=O)c3ccccc3OC)c3ccccc23)sc2c1CCC2 (stereo not given)	3%	·	7%	?	8.9µM*	-31%
O=C(O)CC(C(=O)O)N1C(=O)/C(=C/C=C/c2ccco2)SC1=S (stereo not given)	3.5µM*	1.1µM*	2.8µM*	-186%[59 µM]	5µM*	3.5µM*
CC(=O)NS(=O)(=O)c1ccc(N=NN2CCOCC2)cc1	45%	7%	-4%	2%[59 µM]	-6%	-7%
CC(NC(=O)Nc1ccc(Cl)c(Cl)c1)C(c1ccccc1)N1CCOCC1 (stereo not given)	41%	?	0%	0%	-1%	-6%
COc1cccc(/C=N/Nc2ncnc3c2[nH]c2ccc(C)cc23)c1OC	15%	·	-21%	56µM*	?	-35%
O=C(/C=C/c1ccc([N+](=O)[O-])cc1)N1CCN(S(=O)(=O)c2cccs2)CC1	27%	5%	-7%	50µM*	2%	-8%
O=C(Nc1nc2ccccc2n1CCN1CCOCC1)c1ccccc1	11%	-5%	3%	·	-12%	-18%
c1ccc(CNCCCn2cnc3c(OCc4ccccc4)ncnc32)cc1	17%	·	2%	·	·	-16%
O=C(Nc1c2c(nn1-c1cccc(Cl)c1)CS(=O)C2)c1ccc2c(c1)OCO2 (stereo not given)	40%	·	12%	?	-1%	1%
Cc1ccc(N(CC(=O)N2CCN(c3cccc(C)c3C)CC2)S(=O)(=O)c2c(C)nn(C)c2C)cc1	5%	·	1%	?	·	?
C/C=C(/CC[C@@H](C)[C@H]1CCC2C3=CC[C@H]4[C@H](C)[C@@H](O)CC[C@]4(C)C3CC[C@@]21C)C(C)C (stereo not given in full)	·	·	-15%	-16%[59 µM]	·	·
Cc1c(Cl)cccc1NC(=O)C1CCCN(c2nnc(-n3c(C)ccc3C)s2)C1 (stereo not given)	28%	·	-8%	9%[59 µM]	1%	-10%
COc1ccc(-n2c(=O)c3sc4ccccc4c3n(Cc3ccccc3C)c2=O)cc1OC	34%	·	-3%	-2%[59 µM]	0%	-3%
Cc1ccc(Cl)cc1NC(=O)CN1C(=O)C(C)(C)c2cc(S(=O)(=O)N3CCCCC3)ccc21	6%[57 µM]	·	2%	0%[59 µM]	-13%	-17%
CCCOc1ccc(CNC(=O)C2CCCN(c3nc4c(C)cc(C)cc4s3)C2)cc1 (stereo not given)	45%	·	-7%	6%[59 µM]	3%	-4%
C#CCOCCOCCOCCNc1nc(N2CCN(C(=O)[C@H](CCCCN)n3cc(CN)nn3)CC2)nc(N2CCN(C(=O)[C@H](CCC(=O)O)n3cc([C@@H](N)[C@H](C)CC)nn3)CC2)n1	4%	-4%	7%	·	·	56µM*
CN1CCN(C(c2ccc(F)cc2)c2ccc3cccnc3c2O)CC1 (stereo not given)	47%	·	-8%	·	·	9%
COc1ccc(C(CC(=O)NCc2ccccc2Cl)N2Cc3ccccc3C2=O)cc1OC (stereo not given)	41%	·	3%	11%[59 µM]	-5%	1%
Cc1ccc(C(=O)Nc2nnc(S(=O)(=O)N3CCc4ccccc43)s2)cc1	27%	·	6%	7%[59 µM]	3%	-3%
O=C(COC(=O)Cc1ccc(S(=O)(=O)N2CCOCC2)s1)NCCc1ccccc1	4%	·	-3%	?	50µM*	-27%
SMILES	HP1b binding inh	L3MBTL1 inh	GLS inhibitor	G9a inh	BAZ2B block	JMJD2A Tudor
COc1ccc(OC)c(NC(=O)c2cc3c(=O)n4cccc(C)c4nc3n2C)c1	31%	·	0%	4%[59 µM]	1%	3%
CC(C)Cc1nc2ccc(N)cc2[nH]1	19%	-11%	?	?	-35%	22µM*
COC(=O)c1ccc(C(=O)OC)nc1	24%	1%	0%	3%[59 µM]	1%	-3%
CCOC(=O)C1=C(c2ccccc2)N=c2s/c(=C\c3ccco3)c(=O)n2C1c1cccs1 (stereo not given)	-35%	22%	0%	?	11µM*	25µM*
CCn1nc(C)c2c(-c3ccccc3)cc(=O)n(C(C)C(=O)NCc3ccccc3OC)c21 (stereo not given)	15%	·	-2%	8%[59 µM]	-12%	-23%
Cc1ccc(NC(=O)c2ccc(NCCN)c([N+](=O)[O-])c2)cc1	9%	-9%	0%	23%[59 µM]	-6%	-30%
CN(CC(=O)NCc1ccccc1)S(=O)(=O)c1ccc2[nH]c3c(c2c1)CCCC3	1%	·	3%	?	?	?
Cc1ccc(NC(=O)NCC(c2ccccc2)N(C)C)cc1 (stereo not given)	28%	·	24%	-1%	-19%	-11%
CCNC(=S)N1CCN(Cc2ccc3c(c2)OCO3)CC1	45%	8%	1%	-1%	-5%	4%
CCc1ccc(S(=O)(=O)N2CCN(c3ccc(Cl)c(Cl)c3)CC2)cc1	53%	·	4%	4%[59 µM]	-1%	15%
Cc1ccc(CNS(=O)(=O)c2ccc3[nH]c4c(c3c2)CCCC4)cc1	29%	·	4%	?	2%	?
CCOC(=O)N1CCN(C(=O)c2oc3ccc(S(=O)(=O)N4CC(C)CC(C)C4)cc3c2C)CC1 (stereo not given)	38%	-5%	9%	26%[0.501 µM]	-29%	0%[57.1 µM]
O=C(CSc1nnc(-c2cccs2)o1)NCC1CN(Cc2ccccc2)CCO1 (stereo not given)	10%	·	3%	3.5µM*	56µM*	-27%
Cc1nn(CC(=O)N2CCN(c3ccccc3)CC2)c(=O)c2cc3cc(F)ccc3n12	39%	·	-6%	-1%[59 µM]	4%	8%
CCS(=O)(=O)c1ncc(Cl)c(C(=O)Nc2ccc(S(=O)(=O)N(C)c3ccccc3)cc2)n1	1%[57 µM]	·	?	40µM*	?	-22%
CCC1CCCCN1C(=O)CSc1nc2c(cnn2-c2ccc(C)cc2)c(=O)[nH]1 (stereo not given)	27%	-16%	-5%	56µM*	2%	-13%

Screens: PubChem, National Center for Advancing Translational Sciences (NCATS)
